According to PubChem BioAssay (NCI):
This is part of a sample that, as a whole, favours compounds with a hit. Of some 79,000 tested, about 15% had one in any assay. Calls of active or inactive are those of the source. Cut-off read from the data, not from the text of the source: active = growth inhibition above about 70%; inactive = the rest.

Assay: NCI Yeast Anticancer Drug Screen. Data for the bub3 strain (AID 167)
Conditions: S. cerevisiae bub3 mutant strain, at 50.0 µM, active compounds read high
In short: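 Readout: yeast growth inhibition, expressed relative to vehicle-only wells. The test organism is a mutant strain from a panel with lesions in DNA repair or checkpoint genes.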

SMILES	growth inhibition
C1=NC2c3ccccc3Cc3cccc1c32 (centres undefined)	93.3% (active)
COc1ccc2c(c1)CN([C@@H](C)[C@H]1CC[C@H]3[C@@H]4CC[C@H]5C[C@@H](O)CC[C@]5(C)[C@H]4CC[C@]13C)CO2	98.7% (active)
Cc1c(N)nc(C(CC(N)=O)NCC(N)C(N)=O)nc1C(=O)NC(C(=O)NC(C)C(O)C(C)C(=O)NC(C(=O)NCCc1nc(-c2nc(C(=O)NCCCNCCCc3ccccn3)cs2)cs1)C(C)O)C(OC1OC(CO)C(O)C(O)C1OC1OC(CO)C(O)C(OC(N)=O)C1O)c1cnc[nH]1 (centres undefined)	93.3% (active)
COc1cc2c(cc1O)-c1c(cnn1-c1ccccc1)CCC2	93.3% (active)
CN(C)CC(CN(C)C)C(=O)c1ccc(Oc2ccc(Cl)cc2)cc1	51.6% (inactive)
N#CCCN(CCC#N)Cc1c(O)c(O)c(CN(CCC#N)CCC#N)c2ccccc12	54% (inactive)
Cc1cc2c(c([N+](=O)[O-])c1C)C(=O)C(Br)=C(N)C2=O	94% (active)
O=C(O)CSC(=S)N1CCCC1	-5.6% (inactive)
CNC1=C2NC(=O)/C(C)=C\C=C\C(C)C(O)C(C)C(O)C(C)C(OC(C)=O)C(C)C(OC)/C=C/OC3(C)Oc4c(C)c(O)c(c(c4C3=O)C1=O)C2=O (centres undefined)	52% (inactive)
O=c1c(Cl)nsnc1Cl	99.7% (active)
CC(NC(=O)OCc1ccccc1)C(=O)NNc1ccccc1Cl (centres undefined)	97.5% (active)
O=C(OCc1ccccc1CN1CCOCC1)c1cccc(Br)c1	52.2% (inactive)
OC(COc1ccc(Cl)cc1)COc1ccc(Cl)cc1	99.5% (active)
Cc1c(-c2ccc(C(=N)N)cc2)oc(-c2ccc(C(=N)N)cc2)c1C	86% (active)
COC(=O)[C@@]12OC[C@]34[C@H]([C@@H](O)[C@@H]1O)[C@@]1(C)CC(=O)C(O)=C(C)[C@@H]1C[C@H]3OC(=O)[C@H](OC(=O)C(Cc1ccccc1)NC(=O)OC(C)(C)C)[C@@H]24 (some centres undefined)	83.3% (active)
CCCCCCCCCCCCCCCC(=O)NCC[N+](C)(CC)CC	10.5% (inactive)
Oc1ccc(CCCCCc2ccc(O)cc2)cc1	99.6% (active)
NN(Cc1ccccc1)c1ccccc1	90.5% (active)
CCOC(=O)c1[nH]cc(C)c1-c1ccc2c(-c3ccccc3)nc3ccccc3n12	40.6% (inactive)
COC(=O)c1cn(NS(=O)(=O)c2ccc(OC)cc2)cc1C(=O)OC	-1.9% (inactive)

SMILES	growth inhibition
CN(C)c1cc2c(cc1[N+](=O)[O-])-c1ccccc1C2O (centres undefined)	70.5% (active)
CN(C)CCOc1cc2c(c3ccccc13)-c1ccccc1C2O (centres undefined)	34.5% (inactive)
BrC(Br)([P+](c1ccccc1)(c1ccccc1)c1ccccc1)[P+](c1ccccc1)(c1ccccc1)c1ccccc1	12.7% (inactive)
CCOCCNc1ncnc2c1cnn2C	8% (inactive)
C[C@H](CCC1=NCCN1)[C@H]1CC[C@H]2[C@@H]3CC[C@@H]4C[C@H](O)CC[C@]4(C)[C@H]3C[C@H](O)[C@]12C	91.4% (active)
CCOC(=O)C1=C(c2ccccc2)N(C)c2ccccc2S1	87% (active)
C(=P(c1ccccc1)(c1ccccc1)c1ccccc1)[P+](c1ccccc1)(c1ccccc1)c1ccccc1.[Br][Cu][Br]	99% (active)
COc1ccc(N(C)Sc2ccccc2)cc1	69.7% (inactive)
COc1ccc(Cc2c(-c3ccc(C)cc3)n[nH]c(=O)c2C2C(=O)N(c3ccccc3)N=C2c2ccccc2)cc1 (centres undefined)	97.5% (active)
N#CSC#CCCC#CSC#N	92.4% (active)
c1ccc2c(c1)OCC(CNCCNCC1COc3ccccc3O1)O2 (centres undefined)	58.3% (inactive)
CC(C)(C)OC(=O)N[C@H]1CC2(C=C(Cl)C(=O)C(Cl)=C2)OC1=O	70.4% (active)
c1ccc([P+](c2ccccc2)(c2ccccc2)C2CCCC2)cc1	95.5% (active)
COc1ccc2nc(-c3ccc(Cl)cc3)[nH]c2c1	94.2% (active)
CC[C@H](CC[C@@H](C)C1CC[C@H]2[C@@H]3CCC4=CC(=O)CC[C@]4(C)[C@H]3CC[C@]12C)C(C)C (some centres undefined)	30.6% (inactive)
CCOC(=O)N/N=C/c1ccc(N(C)CCC#N)cc1	1.1% (inactive)
CC(Br)C(=O)c1ccc2cc(Cl)c3ccccc3c2c1 (centres undefined)	67.8% (inactive)
Cc1ccc(-n2cc(-c3ccc(Cl)cc3)c3c(NN)ncnc32)cc1	87.7% (active)
O=C1c2ccccc2C(=O)c2c1ccc(C(=O)O)c2-c1ccc2ccccc2c1	96.2% (active)
